Screening data from PubChem.
BCR signal inh: inhibitors of chronic active B-cell receptor signaling; ABC-DLBCL IkBa-CBG/CBR reporter, luminescence ratio, 4 h; Potency, µM (top dose mostly 46.1 µM), without a hit: top-dose activity change, negative = inhibition, usual class: inhibitors; 340,000 compounds, 0.05% hits; AID 493014; active = well fitted inhibition curve with a large enough effect in the signal ratio, with a control signal flat, not every such curve was filed as active; inconclusive = small, poorly fitted or top-dose-only effect, or effect the other way, or a change in a side signal; the % refers to the signal ratio;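 note: potency is the fitted concentration of half-maximal effect; plate controls were basal doxycycline-induced cells for no effect and cells given 10 µM MG132 for full effect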
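Doxycycline induced both beetle luciferases in TMD8 lymphoma cells; IKK-driven degradation limits the IkappaBalpha-fused green signal, while red luminescence normalises for cell number and nonspecific effects. Compounds tested up to 46 uM, 4 hrs.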
TDP1 cell CPT: growth inhibition of DT40 Tdp1-/-;hTDP1 cells with camptothecin (screen for TDP1 inhibitors). chicken DT40 Tdp1-/-;hTDP1 cells + 20 nM CPT, ATP luminescence, 48 h. 420,000 compounds, 12% hits. AID 686979. Potency, µM (series often up to 46.2 µM), for the others: top-dose activity change, negative = growth inhibition, usual class: inhibitors; note: potency is the fitted concentration of half-maximal effect; % is set by controls: 0 for no effect and ±100 for the full control effect; nearly all actives have a fitted effect of over 55% in size
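Chicken DT40 Tdp1-/- cells stably complemented with human TDP1 were seeded at 400 cells/well in medium containing 20 nM camptothecin, exposed to pin-transferred compounds, and grown at 37 °C for at least 48 hr. Viability was read as ATP luminescence.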
MCF10A rereplic: inducers of DNA re-replication in MCF 10A breast cells; MCF 10A DNA re-replication, Hoechst nuclear intensity, 48 h; Potency, µM (doses to about 46.1 µM), for the others: at the highest dose activity, positive = re-replication, actives largely listed as activators; 350,000 compounds, 2.9% hits; AID 624296; note: potency is the fitted concentration of half-maximal effect; % of control where 0% means no effect; nearly all actives have a fitted effect of over 50% in size
IL1B secr inh: blocks inflammasome-driven IL-1 beta release; AID 743279; 360,000 compounds, 4.7% hits; THP-1 LPS/ATP IL-1B secretion, AlphaLISA, 16 h; active compounds read low; activity change, % at 57.5 µM; in the data active = activity change below about -50%; inconclusive = mostly about -30% to -49%; note: % is set by controls: 0 for no effect and ±100 for the full control effect
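THP-1 cells pretreated 1 hr with compounds (up to 57.5 uM final), then stimulated with LPS (250 ng/mL final) plus ATP (1.25 mM final); secreted IL-1B measured by AlphaLISA after 16 hr, decreased signal indicating inhibition.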
DT40 TDP1 no CPT: qHTS for Inhibitors of human tyrosyl-DNA phosphodiesterase 1 (TDP1): qHTS in cells in absence of CPT | DT40 Tdp1-/- hTDP1 cells, no CPT, ATP luminescence, 48 h | 420,000 compounds, 15% hits | AID 686978, 2013 | Potency, µM (doses to about 46.2 µM), for the others: at the highest dose activity change, negative = growth inhibition, usual class: inhibitors; note: potency is the fitted concentration of half-maximal effect; % is set by controls: 0 for no effect and ±100 for the full control effect; nearly all actives have a fitted effect of over 55% in size
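Readout: luminescence from CellTiter-Glo after 30 min in the dark at RT. Cells: DT40 Tdp1-/- with stable hTDP1, 400/well. Exposure: compounds alone, ≥48 hr, 37 °C.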
SW480 rereplic: induces DNA re-replication in SW480 colon adenocarcinoma cells | SW480 DNA re-replication, Hoechst DNA content imaging, 48 h | Potency, µM (top dose mostly 46.1 µM), without a hit: at the top dose re-replication activation, most hits filed as activators | 340,000 compounds, 1.8% hits | AID 624297; note: potency is the fitted concentration of half-maximal effect; % of control where 0% means no effect; nearly all actives have a fitted effect of over 55% in size
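Image-based DNA-content assay: after two days of treatment, nuclei were labelled with the DNA dye Hoechst and imaged, and hits were compounds raising the count of nuclei showing high fluorescence intensity.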
The depositor's hits bear a star; ? = inconclusive; nt = not tested or not shown. Only some compounds are listed: those with a hit (about 19% of all), similar ones and a draw of the others. Unless noted, calls come from the whole dose curve; as a rule, active = well fitted curve in the direction sought with a large enough effect; inconclusive = small, poorly fitted or top-dose-only effect, or another doubt; inactive = no such curve, though single readings can be large; an effect the other way counts as inactive or inconclusive.

SMILES	BCR signal inh	TDP1 cell CPT	MCF10A rereplic	IL1B secr inh	DT40 TDP1 no CPT	SW480 rereplic
CCOc1ccc2nc(N/C(N)=N/C(=S)Nc3cccc(OC)c3)nc(C)c2c1	?	?	9.7%	-55.0*	?	?
O=c1c(-c2cc(F)cc(F)c2)nc2cnc(N3CCOCC3)nc2n1CCc1ccccc1	nt	-0.5%	nt	nt	15.6%	nt
COc1ccc(-c2n[nH]c(C)c2-c2ccc(Cl)cc2)c(O)c1	?	-29.2%	?	-18.4	?	-0.7%
CC(=O)Nc1ccc(CCc2nc3ccccc3[nH]2)cc1	0.0%	-11.1%	-2.9%	4.7	-4.0%	6.1%
CSCCC(NC(=O)COc1ccccc1)C(=O)N1CCN(c2ccccc2F)CC1 (centres undefined)	-4.6%	14.6µM*	-5.5%	0.0	23.1µM*	-0.9%
COCCCNC(=O)C(C)N1c2cccc3cccc(c23)S1(=O)=O (centres undefined)	-7.4%	20.6µM*	19.3%	11.8	20.6µM*	-1.1%
O=C(c1ccc(COc2c(F)c(F)cc(F)c2F)o1)N1CCN(c2ccccc2)CC1	0.2%	18.4µM*	?	6.6	11.6µM*	6.7%
CC[C@H]1NC(=O)[C@@H](NC(=O)c2ncccc2O)[C@@H](C)OC(=O)[C@H](c2ccccc2)NC(=O)[C@@H]2CC(=O)CCN2C(=O)[C@H](Cc2ccccc2)N(C)C(=O)[C@@H]2CCCN2C1=O	nt	11.3%	nt	nt	-8.4%	nt
O=C(CN1C(=O)COc2ccccc21)NCCCN1CCOCC1	-3.9%	2.0%	-1.2%	14.9	-16.0%	2.7%
NS(=O)(=O)c1ccc(N/N=C/c2ccccc2Br)cc1	-5.2%	-3.1%	6.2%	-106.1*	-20.6%	3.9%
Cc1nnc(N2CCCCC2)c2ccccc12	-15.8%	-20.1%	2.7%	-5.3	?	-2.9%
CCn1c(CSCc2ccc(C)cc2)nnc1SCC(=O)N1CCN(c2ccccc2)CC1	11.0%	-51.9%	-0.6%	-8.1	20.6µM*	?
O=C(O)c1ccccc1C(=O)N1CCN(c2cccc(Cl)c2)CC1	0.6%	-7.9%	-0.6%	-8.1	-14.6%	-0.5%
Cc1cc(Nc2cccc(C(F)(F)F)c2)nc2ccc(NC(=O)c3cccc(Cl)c3)cc12	nt	13µM*	nt	nt	6.51µM*	nt
O=C(CN1C(=O)NC(Cc2c[nH]c3ccccc23)C1=O)Nc1ccc(F)c(F)c1F (centres undefined)	7.0%	-24.7%	-8.1%	-14.0	?	-18.7%
COCCNC(=O)C1(C)CCCN(Cc2csc3ccccc23)C1 (centres undefined)	nt	?	nt	0.0	?	nt
Cc1ccc([C@H]2C[C@H](n3cc(COC(=O)c4ccccc4)nn3)[C@@H](O)CN2CC2CCCCC2)cc1	nt	?	nt	5.3	20.6µM*	nt
O=C(c1ccco1)N1CCN(c2ccc(N3CCCCC3)nn2)CC1	4.7%	9.8%	2.3%	4.0	-1.8%	-3.0%
CS(=O)(=O)c1ccc(C(=O)OCC(=O)NC(=O)NC2CCCCC2)cc1[N+](=O)[O-]	nt	2.82µM*	nt	nt	4.47µM*	nt
CC(C)N1CCCC(C)(C(=O)Nc2cccc(Oc3ccccc3)c2)C1 (centres undefined)	nt	?	nt	-17.4	13µM*	nt
COc1cc2c(cc1OC)C(c1ccccc1)CN(C)CC2 (centres undefined)	nt	nt	0.2%	nt	nt	1.3%
CC1(C)OC(=O)C2(Cc3ccc(Br)cc3N3CCCCC32)C(=O)O1 (centres undefined)	nt	-17.3%	nt	nt	-13.0%	nt
Nc1ccccc1OCCOc1ccccc1N	0.4%	4.6%	11.8%	-23.8	-2.3%	5.1%
O=C(NCC1CCN(c2ccc(S(=O)(=O)N3CCOCC3)cc2)CC1)c1cccc(Cl)c1	0.6%	?	1.6%	-13.2	11.6µM*	-0.9%
